In the supplement of paper PMC6805474:

Columns and labels:
[1] = test system: Schistosoma mansoni schistosomula (LE); assay: XTT viability relative to DMSO control; higher = more viable (less active); conditions: 72 h; 10 µM
Method: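 XTT/PMS was then added for a further 24 h (72 h total) and A450 was read. % viability = (sample - heat-killed control)/(DMSO control - heat-killed control) x 100, from duplicate wells in two independent experiments.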

[2] = test system: Schistosoma mansoni schistosomula (NMRI); assay: phenotypic severity score (0-4); higher = more antischistosomal effect, active = 2 or more; conditions: 10 µM
[3] = test system: Schistosoma mansoni schistosomula (Liberian); assay: drug effect (1 - score/DMSO control score) (fraction); higher = more antischistosomal effect, active = 0.5 or more; extreme values may be limits of the assay; conditions: 10 µM
How it was run: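 Schistosomula of the Liberian strain of Schistosoma mansoni were mechanically transformed from cercariae, pre-incubated for at least 12 h, and placed at 50 per well in flat-bottom 96-well plates with Medium 199 containing 5% FCS. Compounds were tested in duplicate at 10 µM at 37 °C and 5% CO2, alongside wells holding 0.1% DMSO. Parasites were scored visually at 10× after 24, 48 and 72 h on a quarter-point scale running from 3 (normal) to 0 (dead). Drug effect came from the mean test-well score relative to the mean DMSO-well score, with negative values set to zero and plates accepted only when the DMSO wells averaged at least 2.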
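Wherever phenotypic severity score (0-4) is given: visual microscopic scoring of shape, motility and density changes versus 0.5% DMSO solvent controls, one point per descriptor, degeneracy or death scored 4, mean of duplicate wells.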

Row | Structure (SMILES) | XTT viability [1] [%] | phenotypic severity score ([2]; 24 h) | phenotypic severity score ([2]; 48 h) | phenotypic severity score ([2]; 72 h) | drug effect ([3]; 24 h) | drug effect ([3]; 48 h) | drug effect ([3]; 72 h)
1 | Cn1ncc2c(N3CCOCC3)nc(NCCc3c[nH]c4ccccc34)nc21 | 71.8 | 4 (active) | 4 (active) | 4 (active) | 0.45 (inactive) | 0.676 (active) | 0.944 (active)
2 | O=C(NC1CC1)c1ccc(N2CCOc3ccc(Cl)cc32)s1 | 83.5 | 0 (inactive) | 0 (inactive) | 0 (inactive) | 0.35 (inactive) | 0.459 (inactive) | 0.5 (active)
3 | COc1cc(OC)cc(C(=O)NCC2Cc3cc(Cl)cc(-c4ccncc4)c3O2)c1 (stereo not drawn) | 153 | 0 (inactive) | 0 (inactive) | 0 (inactive) | 0.1 (inactive) | 0.189 (inactive) | 0.152 (inactive)
4 | O[C@@H](c1cc(C(F)(F)F)nc2c(C(F)(F)F)cccc12)[C@H]1CCCCN1 | -0.139 | 4 (active) | 4 (active) | 4 (active) | 0.955 (active) | 1 (active) | 1 (active)
5 | CC1=Nc2ccc(Cl)cc2C(O)(c2ccc(C)cc2)N1CCN1CCCCC1 (stereo not drawn) | -4.23 | 0 (inactive) | 0 (inactive) | 0 (inactive) | < 0 (inactive) | 0.188 (inactive) | 0.375 (inactive)
6 | COc1ccc(-c2cnc3ccc(NCc4ccc(S(N)(=O)=O)cc4)nn23)cn1 | 125 | 0 (inactive) | 0 (inactive) | 0 (inactive) | 0.15 (inactive) | 0.222 (inactive) | 0.312 (inactive)
7 | COc1cccc(OCC(=O)c2ccc(Br)cc2)c1 | 101 | 0 (inactive) | 0 (inactive) | 0 (inactive) | 0.182 (inactive) | 0.2 (inactive) | 0.127 (inactive)
8 | O=C(C1CCCCC1)N1CC(=O)N2CCc3ccccc3C2C1 (stereo not drawn) | 97.3 | 4 (active) | 4 (active) | 4 (active) | 0.3 (inactive) | 0.351 (inactive) | 0.556 (active)
9 | O=C(Nc1ccc(N2CCNCC2)nc1)c1oc(-c2ccccc2)nc1C(F)(F)F | 69.7 | 0 (inactive) | 0 (inactive) | 0 (inactive) | 0.0811 (inactive) | 0.389 (inactive) | 0.625 (active)
10 | COc1cc(-c2cc(-c3ccc(S(C)(=O)=O)cc3)cnc2N)ccc1O | 139 | 2 (active) | 1 (inactive) | 1 (inactive) | 0.1 (inactive) | 0.189 (inactive) | 0.152 (inactive)
11 | CCOc1ccc(-c2nc(NC(=O)CS(=O)(=O)c3ccccc3)sc2C)cc1 | 61.8 | 0 (inactive) | 0 (inactive) | 1 (inactive) | 0.1 (inactive) | 0.0811 (inactive) | 0.111 (inactive)
12 | O=C(Nc1nnc(-c2ccc(Cl)s2)o1)c1ccc(Cl)s1 | -3.4 | 2 (active) | 4 (active) | 4 (active) | < 0 (inactive) | < 0 (inactive) | < 0 (inactive)
13 | Cc1ccc(NC(=O)CC2COc3ccccc3O2)cc1Cl (stereo not drawn) | 125 | 0 (inactive) | 0 (inactive) | 0 (inactive) | 0.136 (inactive) | 0.3 (inactive) | 0.4 (inactive)
14 | N=C(N)c1ccc(-c2cc(-c3ccccc3)on2)cc1 | 91.6 | 2 (active) | 1 (inactive) | 0 (inactive) | 0.182 (inactive) | 0.65 (active) | 0.455 (inactive)
15 | Cc1ccc(C(=O)Nc2ccc(S(=O)(=O)O)c3cc(S(=O)(=O)O)cc(S(=O)(=O)O)c23)cc1NC(=O)c1cccc(NC(=O)Nc2cccc(C(=O)Nc3cc(C(=O)Nc4ccc(S(=O)(=O)O)c5cc(S(=O)(=O)O)cc(S(=O)(=O)O)c45)ccc3C)c2)c1 | 94.8 | 0 (inactive) | 0 (inactive) | 0 (inactive) | 0.15 (inactive) | 0.297 (inactive) | 0.389 (inactive)
16 | COc1ccc2nc(C)cc(OCC(=O)NCc3ccccc3)c2c1 | 74.7 | 0 (inactive) | 0 (inactive) | 0 (inactive) | 0.0526 (inactive) | 0.0556 (inactive) | < 0 (inactive)
17 | O=C(NCCN1CCCC1)c1cc(NCCN2CCOCC2)nc2ccc(Cl)cc12 | 146 | 0 (inactive) | 0 (inactive) | 0 (inactive) | 0.15 (inactive) | 0.222 (inactive) | 0.438 (inactive)
18 | COc1ccc(-c2nn(C(C)C)c3ncnc(N)c23)cc1OC | 95.2 | 0 (inactive) | 0 (inactive) | 0 (inactive) | 0.05 (inactive) | 0.0556 (inactive) | 0.0556 (inactive)
19 | O=C(Nc1ccccc1)c1ccc(-c2cc3ccncc3cc2OC2CCNCC2)s1 | -18.1 | 0 (inactive) | 0 (inactive) | 0 (inactive) | 0.15 (inactive) | 0.459 (inactive) | 0.455 (inactive)
20 | Cc1ccc(S(=O)(=O)n2cc(-c3ccnc(N)c3)c3cc(Br)cnc32)cc1 | 4.55 | 2 (active) | 3 (active) | 3 (active) | 0.45 (inactive) | 0.568 (active) | 0.515 (active)
21 | CN1CCN(CCCOc2ncc(Nc3ncc(-c4ccc(C(F)(F)F)c(F)c4)nc3C(N)=O)cn2)CC1 | 5.2 | 3 (active) | 3 (active) | 3 (active) | 1 (active) | 1 (active) | 1 (active)
22 | CN(C)c1cc(NC(=O)Nc2ccccc2)c2ccccc2n1 | -13.7 | 1 (inactive) | 0 (inactive) | 0 (inactive) | 0.182 (inactive) | 0.35 (inactive) | 0.455 (inactive)
23 | Cc1ccc(-c2cc(C(=O)Nc3cccnc3)c3cc(Br)ccc3n2)cc1 | 146 | 2 (active) | 1 (inactive) | 0 (inactive) | 0.5 (active) | 0.667 (active) | 1 (active)
24 | Cc1cc(NC(=O)c2ccc(S(=O)(=O)N(Cc3ccccc3)C(C)C)cc2)no1 | 106 | 1 (inactive) | 0 (inactive) | 0 (inactive) | 0.135 (inactive) | 0.444 (inactive) | 0.25 (inactive)
